# Bioassay records as filed in PubChem BioAssay.
# mHtt clearance – clearance of mutant huntingtin inclusions, primary screen, imaging, HeLa Exon1htt(103Q)mCFP, confocal imaging. actives 0.42% (n = 47,000). aggregate imaging; zero = plate's median compound well. AID 853, 2007. inhibition, % at 1.5 µM;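 active means inhibition of aggregate fluorescence above about 70%, also judged a hit by eye on the cell image, limit read from the data, passing the limit was not always enough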;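 further: cells exposed to compound for three days before fixation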
# M1 ag – M1 muscarinic receptor agonists, primary screen, CHO-M1 cells, Fluo-4 calcium, agonist mode; B-score at 10 µM; Fluo-4 calcium fluorescence; hits give high values; actives 3% (n = 64,000);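 active means fluorescence rise, raw or as B-score row- and column-corrected plate score, outside the 99.7% band of its plate's samples, either direction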
# M1 antagonist – antagonists of rat M1 muscarinic receptor; B-score at 10 µM; CHO-M1 cells, Fluo-4 calcium, ACh EC80 antagonist mode; hits give low values; actives 3.4% (n = 64,000);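 active means calcium fluorescence response, raw or row-and-column corrected B-score, differing from the plate sample mean either way at a set confidence level, mostly lower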
# D1 mod – D1 CRE-luciferase signal change, two-sided – cell-based, HEK293 D1, dopamine EC30, D1 allosteric modulator project, primary screen. actives 5.9% (n = 58,000). dopamine EC30 potentiation; actives deviate in either direction. B-score at 10 µM. D(1A) dopamine receptor (Homo sapiens), P21728. AID 641, 2007;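 active means luminescence count or its row- and column-corrected plate score outside the 99.7% band of the plate's sample wells, on either side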
# Target sequence (P21728 whole entry, looked up): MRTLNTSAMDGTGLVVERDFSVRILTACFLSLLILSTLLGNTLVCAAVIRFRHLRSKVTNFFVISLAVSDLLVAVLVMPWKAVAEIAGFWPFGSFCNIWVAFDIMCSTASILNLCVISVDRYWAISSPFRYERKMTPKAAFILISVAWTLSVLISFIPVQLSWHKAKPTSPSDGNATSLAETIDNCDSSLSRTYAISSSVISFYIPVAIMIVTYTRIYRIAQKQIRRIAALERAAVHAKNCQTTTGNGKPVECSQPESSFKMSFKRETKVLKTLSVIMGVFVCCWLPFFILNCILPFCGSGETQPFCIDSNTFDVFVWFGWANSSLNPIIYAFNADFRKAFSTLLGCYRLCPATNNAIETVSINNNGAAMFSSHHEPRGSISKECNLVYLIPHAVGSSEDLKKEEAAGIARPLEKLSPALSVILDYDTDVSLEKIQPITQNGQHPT
# Numbers without * were called inactive; . = no result given. Most compounds without a hit are left out; they make up all but 9.1% or so of the library.
SMILES,mHtt clearance,M1 ag,M1 antagonist,D1 mod
COc1ccc(C2N=C(N)N=C(N)N2c2ccccc2OC)cc1OC (configuration not stated),7,.,.,.
CC(C)c1ccc(-c2nnn(CCC(=O)O)n2)cc1,.,-0.29,-0.096,-3.6*
COc1cc(C2Nn3c(nnc3-c3ccccc3OC)S2)ccc1O (configuration not stated),-5,.,.,.
O=c1c2cccc3c(N4CCOCC4)ccc(c32)c2nc3ccccc3n12,.,7.2*,-0.27,-1
CCCC(=O)Nc1cnc(NC(=O)c2cccc(F)c2)cc1C,.,0.61,0.015,-3.1*
O=C(Nc1ccc2[nH]c3c(c2c1)CCCC3)c1ccco1,-50,3*,-0.16,-0.013
CCOC(=O)N1CCC(N2Cc3cccc(C(=O)NCc4ccc(OC)cc4)c3C2=O)CC1,.,.,.,2.9
CCCC1=C(C(=O)OCC)C(c2ccc(NC(C)=O)cc2)NC(=O)N1 (configuration not stated),.,0.2,-0.04,.
O=C(Nc1nc2ccccc2s1)C1CCCO1 (configuration not stated),.,-0.14,-0.19,-1.6
CCN(CCCn1c(SCC#N)nc2ccccc2c1=O)c1ccccc1,-36,1.7,-0.0044,.
CC1CCc2cc(F)ccc2N1C(=O)c1ccc2c(c1)OCO2 (configuration not stated),-42,0.75,-0.45,-0.29
CCN1CC2=C(OC(N)=C(C#N)C2c2cccs2)/C(=C/c2cccs2)C1 (configuration not stated),-40,0.62,-0.21,-2.7*
CCOC(=O)C1CCN(c2ncnc3c2oc2ccccc23)CC1,53,2.7,0.096,-0.036
O=C(CSc1ccc2nnc(-c3ccc(Cl)cc3)n2n1)N1CCCC1,.,1,-0.38,5.6*
Cc1occc1-c1nnc(SCC(=O)c2cc3ccccc3oc2=O)o1,4,-1.2,-0.19,-0.95
CC(=O)c1cccc(NC(=O)c2nccnc2C(=O)O)c1,-46,-0.077,-0.15,-3.5*
CCOC(=O)N1CCN(CCC(=O)c2ccc(Cl)cc2)CC1,22,3.4*,-0.81*,-0.42
O=C(NC1CCCC1)C1C2C=CC(C2)C1C(=O)N1CCOCC1 (configuration not stated),78*,-0.54,-0.11,0.015
COc1ccc(-c2noc(CCC(=O)N3CCN(c4cc(C)ccc4C)CC3)n2)cc1,.,0,0.17,-0.66
CN=C1SC(CC(=O)Nc2cc(Cl)ccc2Cl)C(=O)N1C (configuration not stated),.,-0.87,-0.023,0.012
C/C(Cl)=C/CSc1nc2c(c(=O)[nH]c(=O)n2C)n1C(C)C,.,-0.1,0.2,7.9*
O=C(NCc1ccccn1)C(C(=O)c1ccc(F)cc1)n1ccccc1=O (configuration not stated),22,0.21,0.75,-0.86
CC1Cc2ccccc2N1C(=O)CSc1nc2c(c(=O)n(C)c(=O)n2C)n1Cc1ccccc1 (configuration not stated),.,1.3,-0.46,-0.028
CCOC(=O)c1cnn(-c2sc(C(=O)OCC)c(C)c2C(=O)OCC)c1N,.,-3.4*,-0.29,-2.4
CC(C)c1noc2ncc(C(=O)c3cc(Cl)cc(Cl)c3O)cc12,-4,.,.,.
SMILES,mHtt clearance,M1 ag,M1 antagonist,D1 mod
CSCCC(NC(=O)COc1ccccc1)C(=O)N1CCN(c2ccccc2F)CC1 (configuration not stated),.,1,-0.24,-1.3
CCCCn1c(SCc2nnc(-c3ccccc3)o2)nc2c1c(=O)n(C)c(=O)n2C,.,3*,-0.32,0.028
COC(=O)[C@@H](NC(=O)Nc1ccccc1F)C(C)C,.,1.5,1.6*,-0.0087
CCOC(=O)C1CCCN(C(=O)c2ccc3c(=O)n(CCOC)c(=S)[nH]c3c2)C1 (configuration not stated),.,-0.62,-0.57,-0.5
Cc1nc2ccccn2c1-c1csc(NCc2ccco2)n1,7,8,-0.45,-3.3*
C=C(C)C1Cc2c(C)nn(-c3cc(C)c4ccccc4n3)c2C1 (configuration not stated),27,.,.,.
Cc1ccc(-n2c(SCC(N)=O)nc3c([nH]c4ccccc43)c2=O)cc1,.,-0.076,-0.6,-4.1*
CCOc1ccccc1Oc1ccc(C(F)(F)F)cn1,40,0.56,0.73,-4*
c1ccc2nc(-c3nc4ccccc4o3)ccc2c1,.,-1.7,-0.49,-3.9*
COCCOc1ccc(C(F)(F)F)cc1Nc1nc2ccccc2o1,.,0.57,0.045,.
CN1C(=O)c2ccccc2C(C(=O)NCC2CCCO2)C1c1c[nH]c2ccccc12 (configuration not stated),.,1.5,0.2,.
O=C(Nc1ccccn1)C1CCN(S(=O)(=O)c2cccs2)CC1,.,-1.6,-0.46,-0.31
CCOc1ccc(C2CC(c3ccc(F)cc3)n3ncnc3N2)cc1 (configuration not stated),.,-0.11,0.47,0.47
Nc1nc(NC(=O)Cc2ccccc2)nn1-c1ccccc1,.,-0.79,-0.32,.
COCCn1c(CN2CCN(c3cccc(Cl)c3)CC2)nc2c1c(=O)n(C)c(=O)n2C,.,-0.2,-0.031,-3.5*
O=C1C(C=Nc2ccccc2O)=C(O)c2ccccc21,.,-0.072,-1.1,-5.6*
Cc1c(Cl)c(C(F)(F)F)nn1CC(=O)N1CCSCC1,-20,-1.1,0.038,.
Cc1nnc2n(Cc3ccccc3)c(=O)c3c4c(sc3n12)CCCC4,.,0.035,-0.68,6.3*
Cc1cc(C(=O)Nc2cccc(C(=O)O)c2)oc1C,.,0.33,-0.53,-4.4*
Cc1ccc(C)c(C(=O)CSc2n[nH]c(C(C)C)n2)c1,8,-0.51,0.47,-6*
COc1ccc(-c2nnc(SCC(=O)OC3CCCCC3)o2)cc1OC,72*,-0.042,-0.76,1.1
COc1ccc(OC)c(C(=O)CSc2nc3c(c(=O)n(C)c(=O)n3C)n2C(C)C)c1,-6,-1.5,0.069,6.1*
CCCCN(C(=O)Nc1ccc(OCC)cc1)C1CCN(C(C)=O)CC1,-48,.,.,.
O=C(CSc1nnc(-c2ccccc2)n1Cc1ccco1)Nc1ccc(S(=O)(=O)N2CCCC2)cc1,84*,.,.,.
C=CCn1c(SCc2cc(=O)n3ccsc3n2)nc2scc(C3CC3)c2c1=O,.,0.089,-0.27,9.8*
SMILES,mHtt clearance,M1 ag,M1 antagonist,D1 mod
O=C(c1ccc(CN2CCOCC2)cc1)N1CCC(Cc2ccccc2)CC1,.,-0.082,0.029,-3.3*
CC(=O)c1c(C)[nH]c(C(=O)NCCc2ccccc2)c1C,.,0.79,-0.51,-3.5*
CCOC(=O)C1=C(CC)Nc2ccccc2N=C1NC(=O)Nc1ccccc1OC,.,0.87,0.84*,0.25
CCOC(=O)c1c(NC(=O)CSc2nnc(C)s2)sc2c1CCC(C)C2 (configuration not stated),-4,.,.,.
CCn1ccc(C(=O)Nc2ccc(Cl)cn2)n1,.,0.12,-0.19,-0.041
COc1ccc(N2CCN(CCNC(=O)c3ccc(NC(=O)C4CCCO4)cc3)CC2)cc1 (configuration not stated),.,-2.8*,-0.013,-0.12
CN(C)c1nc(NS(=O)(=O)c2ccc(Cl)cc2)nc(N(C)C)n1,14,0.67,1.3,0.75
COC(=O)Cn1cnc(=O)c(C#N)c1/C=C/N(C)C,-29,-0.093,0.44,-4.7*
C=CCn1c(Cc2csc(N)n2)nnc1SCC(=O)Nc1ccccc1C(F)(F)F,8,.,.,.
Cc1ccc(O)c(N=CC2=C(O)c3ccccc3C2=O)c1,-22,-0.93,-0.34,0.55
COc1cccc(NC(=O)CCN2C(=O)c3ccccc3S2(=O)=O)c1,1,.,.,.
